# Assay results: ChEMBL document CHEMBL3988442, “University of Dundee, Small-Polar-MMV Screening Library” (2021)
# In all, about 38,000 compounds went through this assay and about 1,200 (3.2%) showed an effect of 50% or more. The median lay at about -58%. Shown is part of a subset that was picked to be rich in strong results.
# System: Plasmodium falciparum
# Experiment: Calibr Malaria Delayed Death Assay SOP
# Assay type: functional, organism-based
# Set-up: scale not given: in the data most compounds retested in dose-response had high values
# Conditions: concentration 4.99e-06 (unit not given; other assays of the set use mol/L)
row,Compound,Percent Effect [%]
1,O=C(NCCc1nnc2n1CCC2)NC1(c2cccc(F)c2)CC1,-62.64
2,CN(Cc1ccco1)[C@@H]1CN(CC2CCOCC2)C[C@@H]2CCCO[C@@H]21.O=C(O)C(F)(F)F.O=C(O)C(F)(F)F,11.5
3,CCC(=O)N1CCC(c2cncc(Oc3cccnc3)n2)CC1,-187.7
4,CC[C@H]1CN2CC[C@H]1C[C@@H]2CNCc1ccc2c(c1)OCO2,60.86
5,Cc1ccc2c(c1)C1(CCNCC1)CC2NCCO.Cl.Cl (configuration not stated),-29.16
6,COCc1nc(CNC(=O)C(C)n2ccnc2C(C)C)no1 (configuration not stated),-17.51
7,CCc1ocnc1C(=O)N1CCOC(c2nc(C(C)C)n[nH]2)C1 (configuration not stated),-32.06
8,CC(C)N1CCC2(CC1)C(=O)N(c1cccnc1)c1ccc(F)cc12.Cl,64.31
9,N#Cc1cccc(CN2CC[C@@H]3CO[C@@H](CN4CCCC4)[C@@H]3C2)c1.O=C(O)C(F)(F)F.O=C(O)C(F)(F)F,9.568
10,O=C(O)C(F)(F)F.O=C(O)C(F)(F)F.O=C(c1ccnnc1)N1CCN(Cc2cccnc2)c2ncccc2C1,-70.53
11,Cc1ccc(N2CCC3(CCN(Cc4nccs4)CC3)CC2)nn1,-7.428
12,Cc1nn(C)c(C)c1C1CCCN1CCCc1nc2ccccc2o1 (configuration not stated),18.49
13,CN1CCN(Cc2ccccc2CNC(=O)c2ccc(Cl)cc2F)CC1,76.33
14,Cc1noc(Cl)c1CCC(=O)N1CCN(c2cnccn2)CC1,-135.5
15,Cn1cc(CN2C[C@H]3CCC[C@@]3(COc3ccccn3)C2)cn1.O=C(O)C(F)(F)F.O=C(O)C(F)(F)F,64.46
16,CN1CCCN(C(=O)c2ccnn2-c2ccc3ccccn23)CC1.O=C(O)C(F)(F)F,69.35
17,CC(C)[C@H](N)c1nnc(SCC(=O)Nc2ccc(Br)cc2)o1.Cl,-137.1
18,Cc1nn2c(-c3cnn(C)c3)nnc2s1,-96.58
19,Cc1ccc2c(c1)C1(CCNCC1)CC2NC(C)C.Cl.Cl (configuration not stated),-38.07
20,CCC(c1ccncc1)N(C)S(C)(=O)=O (configuration not stated),-63.43
21,CN(C)CCNC(=O)c1nc2c(s1)CCCN2C(=O)C1CC1.O=C(O)C(F)(F)F,21.8
22,O=C(c1cccnc1)N1CCC2(CC1)CCN(Cc1ccccn1)C2=O,-24.21
23,Cc1ccnc(NC(=O)c2cccc(OCc3nnnn3C)c2)c1,-241.7

row,Compound,Percent Effect [%]
1,c1ccc(-c2cnc(CN3CCn4c(nnc4C4CC4)C3)o2)cc1,-11.2
2,Cl.Cl.O[C@@H]1C[C@@](CNCc2ccc(Cl)cc2)(COc2cccnc2)C[C@@H]1O,70.01
3,Nc1nc2c(c(N3CCC(CN4CCCC4=O)CC3)n1)CCNCC2,-195.3
4,CCOC[C@@]12CCC[C@@H]1CN(C(=O)c1ccc(OC)cc1)C2,-67.65
5,CCOc1cccc(CNc2ccccc2Cl)c1O,-149
6,CN(Cc1cc(Cl)cc2cccnc12)CC1CCN(CCO)CC1,88.36
7,Cn1ccnc1-c1ccc(NCc2cn3c(n2)SCC3)nn1,-229.6
8,O=C(O)c1nc(SCc2ccc(F)cc2)ncc1Br,-159.2
9,CCN(C)CC(C)Cn1cnc(-c2ccccc2)c1C (configuration not stated),-12.51
10,CN1CCc2c1nc1c(c2N)CCC1,-63.1
11,O=C(CCc1ccccc1)NCC1CCN(Cc2ccsc2)CC1,18.12
12,O=C(Nc1nnc[nH]1)C(c1cccc(F)c1)N1CCOCC1 (configuration not stated),-17.23
13,COc1ccc(C[C@H]2CN(C(=O)c3cscn3)CC[C@@H]2OC)cc1,-91.5
14,NC(=O)C1CN(c2ccc3cc(Br)ccc3n2)CCO1 (configuration not stated),-657.4
15,COc1nc2c(cc1C(=O)N1CCCCC1c1ccccn1)CCC2 (configuration not stated),-121.2
16,COc1ccc(F)c(F)c1CN1CC(=O)N(c2ccccc2C)CC1C (configuration not stated),28.54
17,CC(=O)N(C)CC(=O)NCC1(c2cccc(C)c2)CCCC1,-51.91
18,COc1cccn(CC(=O)N(C)Cc2ccoc2)c1=O,-45.98
19,CCN1CCN(C2CCN(Cc3ncc(C(C)(C)C)o3)CC2)C1=O,51.71
20,CC(C(=O)NCc1ccco1)N1CCN(Cc2nccn2C)CC1 (configuration not stated),-39.34
21,Cn1cc(CNCCNC(=O)Cc2ccccc2)c(-c2cccnc2)n1,7.378
22,[O-][S+](CCN1CCc2[nH]nc(C(F)(F)F)c2C1)c1ccccc1 (configuration not stated),-19.45
23,Cc1cnn(CCNCC(O)c2ccc3c(c2)OCCO3)c1 (configuration not stated),-44.13

row,Compound,Percent Effect [%]
1,CC(C)(C)c1ccc(C2(C(=O)NCCCS(C)(=O)=O)CC2)cc1,-66.39
2,COc1ccc(C(=O)Nc2ccc3ncn(C(C)C)c(=O)c3c2)cc1,33.29
3,COc1ccccc1CC(C)CC(=O)NC(C)C (configuration not stated),-116.6
4,CN(Cc1ccoc1)C(=O)C1(Oc2ccc(Cl)cc2)CCNCC1,67.21
5,O=C(Cn1nc(Br)nc1Br)N1CCCCC1,-129.7
6,CCCOc1cc(Cl)c(CN2CCNC(C(=O)NC3CC3)C2)cc1OC (configuration not stated),74.72
7,Cc1nc2c(c(N(C)Cc3ccccc3-n3cccn3)n1)CCNCC2,-7.146
8,COCCNc1nc2c(c(NCc3ccncc3)n1)CCNCC2,12.96
9,COCCN1C[C@H]2CCC[C@@H](CNc3ncccn3)[C@H]2C1.O=C(O)C(F)(F)F.O=C(O)C(F)(F)F,19.85
10,Cc1nc(CN(C)C2CCN(CC3CCOCC3)C2)no1 (configuration not stated),-100.7
11,Cc1cccnc1CC(C)Nc1ncc(C)c(N(C)C)n1 (configuration not stated),44.79
12,CC(C)c1nccc(CN2CCC(c3nc4ccccc4n3C)CC2)n1,-101.6
13,NC(=O)c1cc(NC(=O)NCCc2cc(F)cc(F)c2)ccc1F,-73.47
14,CN1Cc2cc(F)ccc2N(CC(O)C(F)(F)F)CCC1=O (configuration not stated),13.79
15,Cn1ccnc1CN1CCC(F)(F)C2(CCN(c3cccnc3)C2)C1.O=C(O)C(F)(F)F.O=C(O)C(F)(F)F (configuration not stated),58.45
16,Cc1cc(C2CCCN(CC(=O)N3CCc4ccccc43)C2)n[nH]1 (configuration not stated),-86.51
17,Cc1n[nH]c(C)c1CNC(=O)N1CCCC(Cc2nccn2C)C1 (configuration not stated),-135.2
18,Cc1nc(C)c(S(=O)(=O)NC(=O)c2cccs2)s1,-74.76
19,COc1ccc2c(ccn2CCC(=O)/N=c2\[nH]nc(C3CCCO3)s2)c1 (configuration not stated),-157
20,CCCS(=O)(=O)N1Cc2nccn2CC(Cn2cncn2)C1 (configuration not stated),-125.8
21,CN(C)c1cc(C(=O)NCC2(c3ccc(F)cc3)CC2)ccn1,-97.96
